Shown are actives, neighbours in structure and some others; about 2.8% of the full set was active somewhere.
PAX8 inh HTS = inhibitors of PAX8-driven TPO luciferase reporter, primary screen, RMG-I cells, single concentration; hit rate 1.2% among 360,000; inhibition, % at 12.6 µM; SteadyGlo, 24 h;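 active means mean replicate inhibition at least 60% with every replicate also reaching 60%; inconclusive means only one of the two criteria is met; inactive means mean below 60% and not all replicates reaching 60%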;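 further: luciferase light reporting Pax8 driven TPO promoter activity; plate controls were median of neutral control wells for no effect and mitoxantrone controls for full effect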
Peg3 prom inh = Peg3 promoter-driven luciferase inhibitors, primary screen, cell-based, HeLa, luciferase luminescence; HeLa PEG-Prom luciferase reporter, overnight; inhibition, % at 20 µM; hit rate 1.7% among 360,000; AID 588405, 2011;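 active means inhibition of at least 50% at 20 µM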
Shn3 3UTR inh = reduction of Shn3 3'UTR firefly luciferase signal, primary screen, Schnurri-3 inhibitor project, cell-based, Clone20 osteoblasts, set 2; Clone20 osteoblast Shn3 3'UTR firefly luciferase, 24 h; inhibition, % at 12.5 µM; hit rate 0.52% among 360,000; AID 588674, 2011;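 active means mean inhibition of at least 75% with every replicate also reaching 75%; inconclusive means mean inhibition at least 75% but some replicate below; inactive means mean inhibition below 75%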;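 further: 0% = median of neutral control wells and 100% = pilot-screen positive control compound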
LMP1 NFkB inh = EBV LMP1-driven NF-kappaB luciferase reporter inhibitors, primary screen, cell-based, luminescence, single point | LMP1-induced NF-kappaB luciferase reporter cells | inhibition, % at 12.5 µM | hit rate 0.69% among 350,000; in the data active means inhibition above about 41%; inconclusive means no clear call, values can overlap the other calls;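 further: 0% = neutral control wells and 100% = reference inhibitor control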
HIF-2a inh = HIF-2a reporter inhibitors, primary screen, luminescence, 786-0 RCC cells; 786-0 RCC cells HIF-2a reporter, luciferase luminescence, overnight; inhibition, % at 18.8 µM; hit rate 0.72% among 360,000;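 active means inhibition of the luminescence signal of 40% or more relative to plate controls, in a single-dose primary screen at 18.75 µM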
TRPM1 prom inh = inhibitors of MITF-dependent TRPM1 promoter reporter, primary screen, cell-based, SK-MEL-5, single point, luciferase; AID 488899, 2010; hit rate 0.83% among 330,000; inhibition, % at 12.5 µM; SK-MEL-5 TRPM1 promoter luciferase, 24 h;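 active means mean inhibition across replicates of 60% or more, whatever share of single replicates reaches that level; inconclusive means some that reach 60%, reason not given; inactive means mean inhibition across replicates below 60%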
* = called active by the depositor; ! = a repeat was not active.

How did COc1ccc(S(=O)(=O)Nc2ccc3c(c2)C(=O)N([C@H](C)CO)C[C@@H](C)[C@@H](CN(C)S(=O)(=O)c2ccc(Cl)cc2)OCCCC[C@@H](C)O3)cc1 do in these assays?
PAX8 inh HTS: 31

Results for O=C(COC(=O)c1cc([N+](=O)[O-])ccc1N1CCOCC1)Nc1ccc(Cl)cn1 ?
PAX8 inh HTS: 61*; Peg3 prom inh: 53*; Shn3 3UTR inh: -18; LMP1 NFkB inh: -27; HIF-2a inh: 13; TRPM1 prom inh: -14

Results for O=c1[nH]nc(Sc2ncnc3sccc23)n1CCc1ccccc1 ?
PAX8 inh HTS: 83*; Peg3 prom inh: 44; Shn3 3UTR inh: 48; LMP1 NFkB inh: 20; HIF-2a inh: 29; TRPM1 prom inh: 23

Results for C[C@H]1CCCCO[C@H](CN(C)C(=O)Nc2ccc(C(F)(F)F)cc2)[C@@H](C)CN([C@@H](C)CO)C(=O)c2cc(NS(=O)(=O)c3ccc(F)cc3)ccc2O1 ?
PAX8 inh HTS: 84*

What do the screens show for `Cc1cccc(N2CCN(C(=O)Cn3nc(Cc4ccncc4)c4ccccc4c3=O)CC2)c1C`?
PAX8 inh HTS: 0; Peg3 prom inh: -1; Shn3 3UTR inh: 5; LMP1 NFkB inh: 91*; HIF-2a inh: -28; TRPM1 prom inh: 2

What do the screens show for `C[C@@H]1CCCCO[C@H](CN(C)Cc2ccc(C(=O)O)cc2)[C@H](C)CN([C@H](C)CO)C(=O)c2cc(NC(=O)Nc3ccc(C(F)(F)F)cc3)ccc2O1`?
PAX8 inh HTS: -4

How did Cc1cc(C(=O)NNS(=O)(=O)c2cc(C(=O)O)ccc2Cl)c(C)n1-c1ccccc1 do in these assays?
PAX8 inh HTS: 29; Peg3 prom inh: 39; Shn3 3UTR inh: 84; LMP1 NFkB inh: 32; HIF-2a inh: 64*; TRPM1 prom inh: 34

How did Oc1cc(-c2cccnc2)cc2cccnc12 do in these assays?
PAX8 inh HTS: 23; Peg3 prom inh: -1; Shn3 3UTR inh: 89*; LMP1 NFkB inh: -4; HIF-2a inh: 2; TRPM1 prom inh: 51

Results for O=C(Nc1ccc(Br)cc1)C1CCN(C(=O)c2ccco2)CC1 ?
PAX8 inh HTS: 2; Peg3 prom inh: 1; Shn3 3UTR inh: -17; LMP1 NFkB inh: 0; HIF-2a inh: 7; TRPM1 prom inh: -4

How did CC1(C)CC(C(CCN(Cc2ccccc2)C(=O)c2ccco2)c2ccc(F)cc2)CCO1 (centres undefined) do in these assays?
PAX8 inh HTS: 17; Peg3 prom inh: 51*; Shn3 3UTR inh: 9; LMP1 NFkB inh: 4; HIF-2a inh: -12; TRPM1 prom inh: -6

Results for Cc1ccccc1S(=O)(=O)N1CC[C@H]2[C@H](CO)Nc3ccc(-c4ccccc4F)cc3[C@H]21 ?
PAX8 inh HTS: 3

How did C[C@H](O)C#Cc1ccc([C@@H]2[C@H](CO)N3CCCCN(CC4CCOCC4)C[C@@H]23)cc1 do in these assays?
PAX8 inh HTS: -17

How did CN(C)c1ccc(C=c2c3ccccc3n3c2cc(-c2ccc(Cl)cc2)[n+]3C)cc1 do in these assays?
PAX8 inh HTS: 78*; Peg3 prom inh: 61*; Shn3 3UTR inh: inconclusive; LMP1 NFkB inh: 22; HIF-2a inh: -56; TRPM1 prom inh: 97*

How did CCCCOC(=O)NC1CCc2cc(OC)c(OC)c(OC)c2-c2ccc(SC)c(=O)cc21 (centres undefined) do in these assays?
PAX8 inh HTS: 79*; Peg3 prom inh: -9; Shn3 3UTR inh: -1; LMP1 NFkB inh: 0; HIF-2a inh: 33; TRPM1 prom inh: 36

How did Cc1c(NC(=O)c2cccc(NC(=O)COc3ccccc3C#N)c2)c(=O)n(-c2ccccc2)n1C do in these assays?
PAX8 inh HTS: 65*; Peg3 prom inh: 0; Shn3 3UTR inh: 10; LMP1 NFkB inh: 54*; HIF-2a inh: 45*; TRPM1 prom inh: 51

What do the screens show for `Cc1cccc(C)c1NC(=O)CSc1nc(C)c(CC(=O)c2ccc(Br)cc2)c(C)c1C#N`?
Peg3 prom inh: 60*; Shn3 3UTR inh: 1; LMP1 NFkB inh: 4; HIF-2a inh: 13; TRPM1 prom inh: 40

Results for COc1ccc(CN(C)C[C@H]2Oc3ccc(NC(=O)NC(C)C)cc3CC(=O)N([C@H](C)CO)C[C@@H]2C)cc1 ?
PAX8 inh HTS: -1

What do the screens show for `COc1ccc(NC(=O)CCS(=O)(=O)c2ccc3c(c2)CCCN3C(C)=O)cc1Cl`?
Peg3 prom inh: 12; Shn3 3UTR inh: 20; LMP1 NFkB inh: -11; HIF-2a inh: 3; TRPM1 prom inh: 0

Results for CC(=O)/C(=C/N(C)C)C(=O)Nc1ccc(Cl)cc1Cl ?
PAX8 inh HTS: 6; Peg3 prom inh: -13; Shn3 3UTR inh: 12; LMP1 NFkB inh: 0; HIF-2a inh: -71; TRPM1 prom inh: 1

What do the screens show for `Cc1cc(OCC(=O)Nc2ccccn2)c2c(C)cc(=O)oc2c1`?
PAX8 inh HTS: -14; Peg3 prom inh: -40; Shn3 3UTR inh: -6; LMP1 NFkB inh: 49*; HIF-2a inh: -43; TRPM1 prom inh: -12

What do the screens show for `CCOC(=O)c1ccc(-n2c(C)ccc2C)cc1`?
PAX8 inh HTS: 3; Peg3 prom inh: 3; Shn3 3UTR inh: -7; LMP1 NFkB inh: -5; HIF-2a inh: 9; TRPM1 prom inh: -9

What do the screens show for `CC(C)c1cccc(-c2ccc3c(c2)S(=O)(=O)c2cccc(C(=O)NCc4ccccc4Cl)c2C3=O)c1`?
Peg3 prom inh: 51*; Shn3 3UTR inh: 37; LMP1 NFkB inh: -19; HIF-2a inh: 0; TRPM1 prom inh: 82*

Results for COC(=O)c1sc(N)c(C(=O)OC)c1Cn1ncc(Cl)c(Cl)c1=O ?
PAX8 inh HTS: 63*; Peg3 prom inh: 15; Shn3 3UTR inh: 22; LMP1 NFkB inh: -15; HIF-2a inh: 9; TRPM1 prom inh: 10

Results for CCN(CC)Cc1ccc(NC(=O)c2sc3cc(Cl)ccc3c2Cl)cc1 ?
PAX8 inh HTS: 32; Peg3 prom inh: 105*; Shn3 3UTR inh: -3; LMP1 NFkB inh: -13; HIF-2a inh: -118; TRPM1 prom inh: 3

Results for Cc1ccc(S(=O)(=O)N(C)CC(=O)Nc2cccnc2)cc1 ?
PAX8 inh HTS: 16; Peg3 prom inh: -1; Shn3 3UTR inh: 3; LMP1 NFkB inh: 0; HIF-2a inh: 1; TRPM1 prom inh: 7

How did Cc1ccc(S(=O)(=O)N(C)C[C@H]2OCCCC[C@@H](C)Oc3ccc(NS(=O)(=O)c4ccc(Cl)cc4)cc3C(=O)N([C@H](C)CO)C[C@@H]2C)cc1 do in these assays?
PAX8 inh HTS: 11

Results for CCOc1ccc(C(=O)C(CCC(CN(C)C)C(=O)c2ccc(OCC)cc2)CN(C)C)cc1 (centres undefined) ?
PAX8 inh HTS: 112*; Peg3 prom inh: 106*; Shn3 3UTR inh: 98*; LMP1 NFkB inh: 67*; HIF-2a inh: 93*; TRPM1 prom inh: 103*

How did O=C(NCC1CCCO1)c1c(O)c2cccc3c2n(c1=O)CCC3 (centres undefined) do in these assays?
Peg3 prom inh: 0; Shn3 3UTR inh: -2; LMP1 NFkB inh: 6; HIF-2a inh: -29; TRPM1 prom inh: -5

Screens: PubChem BioAssay, several laboratories
